For the first assay, the target named is CYTH1. The experiment in a line: pooled miR-30 sensor sort-seq; sequence = guide strand. Conditions: shRNA.
In turn, TTGCACTGACAATATCGCTGGG yielded a sensor-assay potency score (higher = more potent) of 0.116.
As to TATTGCACTGACAATATCGCTG, the sensor-assay potency score (higher = more potent) is -0.0444.
Same read-out and setting: the same measure for TAACTTGGTCTTTATTGTCGGG: -0.54; for TTGGTCTTTATTGTCGGGGATA: -1.5; for TCGTTCTCTATTAAGAACTGGA: -0.271.
Still for that read-out and setting: for TGCACTGACAATATCGCTGGGC the value was 0.0607.

The target in a further assay is CYTH4. The assay is described as above. Conditions: shRNA.
As for TTGAGGTTGGCGAACTCGTGGC, the sensor-assay potency score (higher = more potent) is -0.377.
Still for that read-out and setting: for TGATCCTCTGTAACTCTTCCGT the value was -0.462.
Same read-out and setting: the same measure for TGTAACTCTTCCGTCTCCCCGC: -0.31; for TTGTCGGTCAGGATGAACCAGC: -0.768; for TAGCAGGTGTCTGTGGACTGGA: -0.452.
In the case of TTCATGGACACAAAGCGCTCGA, the sensor-assay potency score (higher = more potent) is -0.11.
Turning to TTGAGCAGCCAACCCTCCCGGT, the sensor-assay potency score (higher = more potent) was -1.04.
Consider TTGGATATAGCACCCATCCTGC, for which the sensor-assay potency score (higher = more potent) was -0.488.
On the same count and under the same terms, the same measure for AAGGACAACACGTAGCAGGTGT: 0.877; for TCCATGTTGAACTTCTTGCGCC: -1.08.
Same read-out and setting: the same measure for TTTCGGTGCCACTTGATCCTCT: -0.308.

Another assay concerns the target CYorf15A. The description is as above. Conditions: shRNA.
For TCTGCTTTCTCTCTTAACCCAC, the sensor-assay potency score (higher = more potent) was -0.243.
For TACAACATGGAGTTGCTGCTTT, the sensor-assay potency score (higher = more potent) is 0.408.
Regarding TTGCATTGTAAAGCTTGCTGAC, the sensor-assay potency score (higher = more potent) was -0.311.
Still for that read-out and setting: for TAAAGCTTGCTGACCAGACGGA the value was 0.11; for TTCTTTGTTATAAAGTCACGGC, -0.192.
For ATTTACAACATGGAGTTGCTGC, the sensor-assay potency score (higher = more potent) is -0.262.
Consider TTGTGCATTTACAACATGGAGT, for which the sensor-assay potency score (higher = more potent) is -0.696.
The same measure, in the same setting: for TTGGAGTTGATTATTAACTAAA the value was -1.56; for TTGCTTTACAAAGTCTAGTAGG, -0.465.
As for TTATTTGCTTTACAAAGTCTAG, the sensor-assay potency score (higher = more potent) was -0.983.
Regarding TATCTTTTCCATTATTTGCTTT, the sensor-assay potency score (higher = more potent) is -0.915.
In turn, AAGACTTTTTCTTTGTTCCTGT yielded a sensor-assay potency score (higher = more potent) of 0.524.

The next assay concerns the target DAGLA. Described as above. Conditions: shRNA.
For TTTCATCTGAGAGTCTGTCTTG, the sensor-assay potency score (higher = more potent) stood at 0.187.
Regarding TCTTCTTGATGTACTCAGCTGA, the sensor-assay potency score (higher = more potent) is 0.266.
Still for that read-out and setting: the same measure for TATACAATATACAGAAACCTTT: -0.353.
Sequence TTAAGTACAAAAAAAGTCTGGG displayed a sensor-assay potency score (higher = more potent) of 0.278.
TTAGGAACGGTGCACACTCATG: the sensor-assay potency score (higher = more potent) was -1.56.
The same measure, in the same setting: for TAGTTCTCCAGCACCTTGTTGA the value was -0.467; for TAGAGGTCTTGGAAGGAGCTGC, 0.223.
For the sequence TTGTTTTCTAAACTCTAAGAGC, the sensor-assay potency score (higher = more potent) is -0.925.
Still for that read-out and setting: the same measure for TAAACATGTACAGCACTGCAGG: -1.11; for TAGAAGTCCGGATCTTGTCAGC: -0.641.
On the same count and under the same terms, the same measure for TATAGTTAGGTCGCTGGGGTGG: -0.742.

Values taken from the OligoGym collection.
Also: reference of the scale not given here.
